Screening results (PubChem BioAssay)
Smad3 FoxH1 inh: Smad3/FoxH1 peptide binding inhibitors, primary screen, biochemical, TR-FRET; Mothers against decapentaplegic homolog 3 (Homo sapiens), P84022; TR-FRET Smad3/Dy647-FoxH1 peptide binding, europium anti-His; inhibition, % at 25 µM; hit rate 0.29% among 88,000;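 active = compounds that reduce the energy-transfer binding signal between the protein and its labelled peptide by more than half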;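 note: 0% = Smad3 plus labelled peptide maximal FRET and 100% = peptide-only background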
Target sequence (P84022 whole entry, looked up): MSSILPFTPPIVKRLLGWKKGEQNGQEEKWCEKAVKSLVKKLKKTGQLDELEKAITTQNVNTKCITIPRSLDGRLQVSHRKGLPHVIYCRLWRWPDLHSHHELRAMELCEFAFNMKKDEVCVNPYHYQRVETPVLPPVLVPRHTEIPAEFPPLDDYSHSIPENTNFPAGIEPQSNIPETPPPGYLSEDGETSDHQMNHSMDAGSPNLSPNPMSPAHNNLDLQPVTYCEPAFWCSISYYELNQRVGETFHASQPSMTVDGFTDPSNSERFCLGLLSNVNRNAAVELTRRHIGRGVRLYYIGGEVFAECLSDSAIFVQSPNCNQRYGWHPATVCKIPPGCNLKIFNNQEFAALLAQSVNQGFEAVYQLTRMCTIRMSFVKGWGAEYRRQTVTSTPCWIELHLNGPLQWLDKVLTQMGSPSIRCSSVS
MT1-MMP txn act: MT1-MMP promoter reporter activation – cell-based, luciferase luminescence, primary screen | hit rate 0.16% among 86,000 | AID 750, 2007 | HT1080 MT1-MMP promoter luciferase reporter, overnight; stronger effect = higher value | activation factor at 10 µM;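 active = activation factor of at least 2 for MT1-MMP transcription at 10 µM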
Measles CPE: compounds protecting cells from measles virus cytopathic effect, primary screen, measles RdRp inhibitor project, single point, MLSMR library, absorbance. Measles virus-infected cells, CPE protection. protection (pct of control), % at 4 µM. hit rate 1.5% among 140,000. AID 841, 2007; in the data active = protection mostly above about 24%, no sharp cut-off; inactive = mostly below about 26%
An asterisk follows results filed as active; . = no result shown; [ ] = dose if it differs, or a comment. Most compounds without a hit are left out; they make up all but 1.7% or so of the library.

SMILES | Smad3 FoxH1 inh | MT1-MMP txn act | Measles CPE
CCO[P@]1(=O)OC[C@@H]2O[C@H](n3cnc4c(N)ncnc43)[C@H](O)[C@H]2O1 | -8 | . | .
CN1CCC[C@H](C(=O)OCC(=O)[C@]2(O)CC[C@@H]3[C@H]4CCC5=CC(=O)CC[C@@]5(C)[C@@H]4[C@@H](O)C[C@]32C)C1 | 3 | . | .
CCCCn1c(NC(=O)c2ccccc2Cl)c(C#N)c2nc3ccccc3nc21 | 80* | 1.1 | 6
COc1ccccc1NC(=O)c1cc2ccccc2o1 | 2 | 2* | 10
O=S(=O)(c1ccc(Br)cc1)N1CCN(S(=O)(=O)c2ccc(Br)cc2)CC1 | -2 | . | .
O=C(O)[C@@H]1[C@H](C(=O)NCc2cccnc2)[C@@H]2CC[C@H]1O2 | -4 | . | .
Cc1ccc(C2=Nc3ccccc3S[C@@H](c3cccc([N+](=O)[O-])c3)C2)cc1 | 0 | . | .
O=C(O)c1cc(-c2ccncc2)nc2ccccc12 | 4 | . | .
Cn1c(C(=O)NCc2ccccc2)cc2oc3ccccc3c21 | 3 | 1.1 | 73*
Cc1cccc(-c2noc(CCCC(=O)Nc3ccc(C(N)=O)cc3)n2)c1 | -5 | 1 | 21
CCOC(=O)Cn1c(-c2nonc2NC(=O)c2ccccc2F)nc2ccccc21 | -19 | . | 50*
c1ccc2c(-n3cccn3)cccc2c1 | 12 | 1.7 | 39*
O=C(CN1N=C(C(F)(F)F)CC1(O)c1ccc([N+](=O)[O-])cc1)c1ccccc1 (stereo not given) | 8 | 1.1 | 6
Cc1ccc(SCCC(=O)NCCSCc2ccccc2C)cc1 | . | . | 6
CS(=O)(=O)Nc1cccc(C(=O)CC2(O)C(=O)Nc3ccc(Br)cc32)c1 (stereo not given) | -5 | 1.1 | 34*
CC12CCC(O)CC1=CCC1C2CCC2(C)C1CCC21CCC(=O)O1 (stereo not given) | . | . | 6
CCCCOC(=O)CSc1nc(N)c(C#N)c(-c2ccc(OCC)cc2)c1C#N | 78*[fluorescence artefact?] | 1.1 | 17
COc1cc(CN2CCC(C(=O)N3CCN(c4ccccc4F)CC3)CC2)cc(OC)c1O | -10 | 1 | 51*
O=C(O)CCCc1nc2ccccc2s1 | 14 | 0.8 | 0
COc1ccc(NC(=O)N2CCCCC2c2cccnc2)cc1 (stereo not given) | . | . | 11
CCN(CC)S(=O)(=O)c1ccc(N=NC2=C(O)CCCC2=O)cc1 | . | . | 34*
N[C@@H](Cc1ncccn1)C(=O)O | 3 | . | .
COc1ccc(OC)c(S(=O)(=O)N2CCCCC2C(=O)N2CCN(c3ccccn3)CC2)c1 (stereo not given) | . | . | 4
O=[N+]([O-])c1ccc2c(c1)c(S(=O)(=O)O)cc1nonc12 | 3 | . | .
N[C@H](C(=O)O)[C@@H](O)c1cnc[nH]1 | 16 | . | .
SMILES | Smad3 FoxH1 inh | MT1-MMP txn act | Measles CPE
COc1ccc(CNC(NC(=O)c2ccccc2)(C(F)(F)F)C(F)(F)F)cc1 | . | . | 22
COc1ccccc1OCC(=O)Nc1ccc(S(=O)(=O)N2CCCCCC2)cc1 | -3 | 1 | 18
O=C(Cc1cccs1)Nc1nc2c(s1)CCCC2 | -8 | 1.3 | 93*
CCC(=O)c1ccc(-c2ccccc2)cc1 | . | . | 9
Cc1noc(C)c1COc1ccc(C(=O)OCC(=O)Nc2ccc3c(c2)OCO3)cc1 | 5 | 1.2 | 4
Cc1cccc(CN(CC(=O)N/N=C/c2cccs2)S(=O)(=O)c2ccc(Cl)cc2)c1 | . | . | 1
CN(C)C[C@H]1CCC[C@@H](CN(C)C)C1=O | 8 | . | .
CCc1cc(SC#N)cc(CC)c1NC(=O)CCl | . | . | 7
COC(=O)c1cc(=O)[nH]c(=O)[nH]1 | 7 | . | .
CC1(C)S[C@H]2[C@H](NC(=O)Cc3ccccc3)C(=O)N2[C@@H]1C(=O)O | -1 | . | .
CN(C)CC(O)COc1cccc(OCC(O)CN(C)C)c1 (stereo not given) | . | 1.3 | 44
N[C@@H](Cc1cccnn1)C(=O)O | 2 | . | .
Nc1c(C2=NCCO2)nnn1Cc1ccccc1 | -10 | 1.1 | 41*
O=C1c2ccccc2C(=O)c2c(Nc3cc4c5c(ccc6c7ccc8c9c(cc(Nc%10cccc%11c%10C(=O)c%10ccccc%10C%11=O)c(c3c56)c97)-c3ccccc3C8=O)C(=O)c3ccccc3-4)cccc21 | 73* | . | .
Clc1ccc(-c2cn3cccnc3n2)cc1Cl | 3 | 1.9 | 20
COc1ccc(Br)cc1C(=O)N/N=C/c1ccc2c(c1)n(C)c(=O)n2C | . | . | 37*
Nc1nc(Cc2ccccc2)nc(Cc2ccccc2)c1-c1ccccc1 | 5 | . | .
Cc1cccc(CNc2ncnc3[nH]ncc23)c1 | -10 | . | .
COc1ccc(C(=O)NCC(O)COc2ccc(C(C)(C)C)cc2)cc1[N+](=O)[O-] (stereo not given) | . | . | 19
CC(C)CN(CC(C)C)c1nnc(N)s1 | 1 | 1.1 | 28*
Cc1nnc(C)n1N1C(=O)c2cccc3cccc(c23)C1=O | 5 | 1.1 | 49*
N#CC1=C(N)OC2=C(C(=O)CC(c3ccccc3)C2)C1c1ccoc1 (stereo not given) | . | . | 30*
O=C(CSc1nnc(-c2ccncc2)o1)Oc1ccccc1 | -2 | 1.2 | 5
Cn1c(CNS(=O)(=O)c2ccc(Cl)cc2)n[nH]c1=S | . | . | 5
CCCCN1C(=O)C2C3C=CC(C2C1=O)C1C2C(=O)N(CCCC)C(=O)C2C31 (stereo not given) | . | . | 24
SMILES | Smad3 FoxH1 inh | MT1-MMP txn act | Measles CPE
O=c1c(S(=O)(=O)c2ccc(Cl)cc2)cn(Cc2ccccc2F)c2ccc(F)cc12 | . | . | 17
CCOc1cc(NS(=O)(=O)c2ccc(NC(C)=O)cc2)c(OCC)cc1NC(=O)c1cccs1 | . | . | 9
COc1ccccc1N(CC(=O)Nc1ccc(S(=O)(=O)N2CCCCC2)cc1)S(C)(=O)=O | 7 | 1.1 | 65*
Cc1ccoc1C(=O)NCc1occc1C(=O)O | 13 | 1 | 41*
Cc1nc2c3ccccc3[nH]c(=O)n2n1 | -4 | 1.2 | 68*
CCN1C(=O)/C(=C\c2cccn2-c2ccc([N+](=O)[O-])cc2)N(CC)C1=S | . | . | 1
CCOc1ccc(CN2CCC(C(=O)N3CCN(c4ccccc4F)CC3)CC2)cc1OC | . | . | 19
COC(=O)[C@@H]1C[C@H]1[C@@H](NS(=O)(=O)c1ccc2ccccc2c1)c1ccccc1 | . | 1.3 | .
COc1ccc(Nc2ncnc3c2cnn3-c2cccc(C)c2)cc1OC | . | 1.1 | .
c1cncc(-c2cc(-c3cc(-c4cccnc4)n[nH]3)[nH]n2)c1 | 8 | . | .
O=c1[nH]c2ccc(Br)cc2c(-c2ccccc2)c1CN1CCOCC1 | 3 | 1 | 23
O=[n+]1cc(-c2ccc(Cl)cc2)n([O-])c2c1CCCCC2 | . | . | 6
COC(=O)c1ccc(C(NC(=O)OCc2ccccc2)/C(I)=C/[C@@H](C)C(=O)NCc2cc(C)n(C)n2)cc1 (stereo not given in full) | . | 1.1 | .
CC1(C)N(O)CC(c2cccs2)=[N+]1[O-] | 5 | 1.2 | 5
CC(=O)Nc1nc2ccccc2n1CCOc1ccccc1 | 8 | 1.1 | 29
Cc1ccccc1C(=O)NC1CCN(C(=O)N2CCOCC2)CC1 | -3 | 1 | 3
CCOc1ccc(OCCCN(C)C)cc1 | 21 | 1.1 | 20
COc1ccc(C[C@H](O)CN2CCOCC2)cc1 | -7 | . | .
Cc1cccc2cc(CN(CC3CCCO3)C(=S)NCc3ccco3)c(=O)[nH]c12 (stereo not given) | . | . | 31*
O=C(Nc1ccc(-c2nc3ccc(NC(=O)c4cccs4)cc3[nH]2)cc1)c1cccs1 | 54*[fluorescence artefact?] | 0.9 | 9
Cc1nc(N)nc2ccccc12 | 7 | . | .
CN(C)c1ccc(/C=C/c2cc[n+](C)cc2)cc1 | -14 | 1 | 49*
COC(=O)[C@@]1(Cc2ccc(OC)cc2)[C@H]2c3cc(C(=O)N(C)C)n(Cc4ccc(C)o4)c3C[C@H]2CN1C(=O)c1ccccc1 | . | 1.2 | .
